The text below walks through data of PubChem BioAssay (EPA / NIEHS).

Common to all, as to conditions: mRNA level, 48 h; actives raise or lower the signal
Read-out in experiment [1]: Bcl-2 (BAX) gene, BAX (gene 581)
The experiment is described as follows: LTEA_HepaRG_BAX: Life Technologies and Expression Analysis (LTEA) Assay for Bcl-2 (BAX) gene using HepaRG (AID 2283470). The procedure, abridged: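 qRT-PCR read-out of BAX mRNA, normalized to three housekeeping genes, after 48 h chemical exposure of human HepaRG cells in serum-free induction medium; eight-point half-log series, top 100 uM, 0.5% DMSO vehicle; bidirectional fit versus DMSO.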

Read-out in experiment [2]: adenosine kinase (ADK) gene, ADK (gene 132)
The experiment is described as follows: LTEA_HepaRG_ADK: Life Technologies and Expression Analysis (LTEA) Assay for adenosine kinase (ADK) gene using HepaRG (AID 2283471). The method in brief: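 HepaRG (human liver), 48 h chemical exposure, 8-pt half-log series, top 100 uM, 0.5% DMSO vehicle. Readout: ADK mRNA by qRT-PCR vs housekeeping genes; bidirectional curve fit relative to DMSO baseline.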

Read-out in experiment [3]: Alpha-fetoprotein (AFP) gene, AFP (gene 174)
The experiment is described as follows: LTEA_HepaRG_AFP: Life Technologies and Expression Analysis (LTEA) Assay for Alpha-fetoprotein (AFP) gene using HepaRG (AID 2283472). The procedure, abridged: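 qRT-PCR (Fluidigm TaqMan) readout of AFP transcript, normalized to three housekeeping genes, fitted bidirectionally against 0.5% DMSO baseline. HepaRG cells received chemicals for 48 h in serum-free induction medium, top concentration 100 uM, half-log steps.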

Read-out in experiment [4]: BCL2L11 (gene 10018)
Description: LTEA_HepaRG_BCL2L11: Life Technologies and Expression Analysis (LTEA) Assay for Bcl-2 (BCL2L11) gene using HepaRG (AID 2283473). The procedure, abridged:
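Differentiated human HepaRG cells in serum-free induction medium were exposed in duplicate for 48 h to eight concentrations (top 100 uM, half-log steps, 0.5% DMSO). BCL2L11 mRNA was quantified by TaqMan qRT-PCR, normalized to ACTB/GAPDH/POLR2A, bidirectional fit versus DMSO.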

Read-out in experiment [5]: Apoptosis regulator Bcl-2 (Homo sapiens) (UniProt P10415)
Description: LTEA_HepaRG_BCL2: Life Technologies and Expression Analysis (LTEA) Assay for Bcl-2 gene using HepaRG (AID 2283475). The procedure, abridged: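 qRT-PCR read-out (Fluidigm TaqMan) of BCL2 transcript, normalised to three housekeeping genes, after 48 h chemical exposure of HepaRG cells; 8-point half-log series, top 100 uM, 0.5% DMSO vehicle. Gain or loss of signal fitted relative to DMSO baseline.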

Read-out in experiment [6]: Bcl-2 (BID) gene, BID (gene 637)
The experiment is described as follows: LTEA_HepaRG_BID: Life Technologies and Expression Analysis (LTEA) Assay for Bcl-2 (BID) gene using HepaRG (AID 2283476). The procedure, abridged: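 HepaRG, 48 h exposure, 8-pt half-log series, top 100 uM, 0.5% DMSO vehicle, duplicates. Readout: BID mRNA by TaqMan qRT-PCR; housekeeping-normalized; bidirectional curve fit vs DMSO baseline.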

Read-out in experiment [7]: Caspase-3 (Homo sapiens) (UniProt P42574)
Description: LTEA_HepaRG_CASP3: Life Technologies and Expression Analysis (LTEA) Assay for cysteine-aspartic acid protease (CASP3) using HepaRG (AID 2283477). The method in brief: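 Differentiated human HepaRG cells in serum-free induction medium were exposed 48 h to 8-point half-log concentrations from 100 uM (0.5% DMSO vehicle). CASP3 mRNA was measured by qRT-PCR, normalised to ACTB, GAPDH and POLR2A, with bidirectional fitting against DMSO.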

Read-out in experiment [8]: Cytochrome P450 (CYP24A1), CYP24A1 (gene 1591)
The experiment is described as follows: LTEA_HepaRG_CYP24A1: Life Technologies and Expression Analysis (LTEA) Assay for Cytochrome P450 (CYP24A1) using HepaRG (AID 2283478). The procedure, abridged:
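Differentiated HepaRG cells, pre-cultured 48 h, were exposed in duplicate for 48 h in serum-free induction medium to 8 half-log concentrations (top 100 uM, 0.5% DMSO). CYP24A1 mRNA was quantified by TaqMan qRT-PCR, normalized to ACTB/GAPDH/POLR2A, fitted bidirectionally versus DMSO.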

Read-out in experiment [9]: Cytochrome P450 (CYP1A2), CYP1A2 (gene 1544)
Description: LTEA_HepaRG_CYP1A2: Life Technologies and Expression Analysis (LTEA) Assay for Cytochrome P450 (CYP1A2) using HepaRG (AID 2283479). The method in brief: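 Differentiated human HepaRG cells in serum-free induction medium were exposed in duplicate for 48 h to 8-point half-log concentrations up to 100 uM in 0.5% DMSO. CYP1A2 mRNA measured by qRT-PCR, normalized to ACTB, GAPDH, POLR2A; bidirectional fit vs DMSO.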

Read-out in experiment [10]: cysteine-aspartic acid protease (CASP8), CASP8 (gene 841)
Description: LTEA_HepaRG_CASP8: Life Technologies and Expression Analysis (LTEA) Assay for cysteine-aspartic acid protease (CASP8) using HepaRG (AID 2283480). The procedure, abridged: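 CASP8 transcript measured by TaqMan qRT-PCR with ACTB/GAPDH/POLR2A normalization, after 48 h chemical exposure of HepaRG cells in serum-free induction medium. Eight concentrations, top 100 uM, half-log steps, 0.5% DMSO vehicle; fits in both directions versus DMSO.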

Read-out in experiment [11]: Cytochrome P450 (CYP2B6), CYP2B6 (gene 1555)
The experiment is described as follows: LTEA_HepaRG_CYP2B6: Life Technologies and Expression Analysis (LTEA) Assay for Cytochrome P450 (CYP2B6) using HepaRG (AID 2283481). The method in brief: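 Differentiated HepaRG cells, serum-free induction medium, exposed 48 h in duplicate to 8-point half-log concentrations from 100 uM in 0.5% DMSO. CYP2B6 mRNA by qRT-PCR, normalized to ACTB, GAPDH, POLR2A; bidirectional fit versus DMSO.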

Read-out in experiment [12]: Cytochrome P450 2C19 (Homo sapiens) (UniProt P33261)
The experiment is described as follows: LTEA_HepaRG_CYP2C19: Life Technologies and Expression Analysis (LTEA) Assay for CYP2C19 using HepaRG (AID 2283482). The procedure, abridged: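 Differentiated human HepaRG cells were exposed for 48 h in serum-free induction medium to 8 concentrations (top 100 uM, half-log steps, 0.5% DMSO). CYP2C19 mRNA was measured by qRT-PCR, normalized to ACTB/GAPDH/POLR2A, and fitted bidirectionally against DMSO.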

Read-out in experiment [13]: CYP2C8 (gene 1558)
The experiment is described as follows: LTEA_HepaRG_CYP2C8: Life Technologies and Expression Analysis (LTEA) Assay for CYP2C8 using HepaRG (AID 2283483). The procedure, abridged: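 CYP2C8 expression measured by TaqMan qRT-PCR and normalized to three housekeeping genes. HepaRG cultures were treated for 48 h with an eight-point half-log series topping at 100 uM, vehicle 0.5% DMSO, duplicates; fitted both directions against DMSO.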

Read-out in experiment [14]: CYP2C9 (gene 1559)
Description: LTEA_HepaRG_CYP2C9: Life Technologies and Expression Analysis (LTEA) Assay for CYP2C9 using HepaRG (AID 2283484). The method in brief:
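CYP2C9 transcript level, quantified by TaqMan qRT-PCR against three housekeeping genes, was fitted bidirectionally relative to 0.5% DMSO. HepaRG cultures were treated 48 h, in duplicate, at eight half-log concentrations topping at 100 uM.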

Read-out in experiment [15]: CYP2E1 (gene 1571)
The experiment is described as follows: LTEA_HepaRG_CYP2E1: Life Technologies and Expression Analysis (LTEA) Assay for CYP2E1 using HepaRG (AID 2283485). The method in brief: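 CYP2E1 transcript was measured by TaqMan qRT-PCR in human HepaRG cultures after 48 h chemical exposure (top 100 uM, half-log steps, 0.5% DMSO vehicle). Housekeeping-gene normalization; gain or loss fitted relative to DMSO baseline.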

Read-out in experiment [16]: CYP4A11 (gene 1579)
The experiment is described as follows: LTEA_HepaRG_CYP4A11: Life Technologies and Expression Analysis (LTEA) Assay for CYP4A11 using HepaRG (AID 2283486). The procedure, abridged:
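Differentiated HepaRG cells, serum-free induction medium, exposed 48 h in duplicate to 8-point half-log series from 100 uM in 0.5% DMSO. CYP4A11 mRNA measured by qRT-PCR, normalized to ACTB, GAPDH, POLR2A; bidirectional fit versus DMSO.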

Read-out in experiment [17]: DNA damage-inducible transcript 3 (DDIT3), DDIT3 (gene 1649)
Description: LTEA_HepaRG_DDIT3: Life Technologies and Expression Analysis (LTEA) Assay for DNA damage-inducible transcript 3 (DDIT3) using HepaRG (AID 2283488). The procedure, abridged: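 qRT-PCR readout (Fluidigm TaqMan), housekeeping-normalized to ACTB, GAPDH, POLR2A. HepaRG cells, 48 h exposure, 8-point half-log series from 100 uM in 0.5% DMSO, duplicates. Gain or loss of signal fitted against DMSO baseline.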

Read-out in experiment [18]: Pro-epidermal growth factor (Homo sapiens) (UniProt P01133)
The experiment is described as follows: LTEA_HepaRG_EGF: Life Technologies and Expression Analysis (LTEA) Assay for Epidermal growth factor (EGF) using HepaRG (AID 2283489). The procedure, abridged:
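Differentiated human HepaRG cells, plated 48 h then switched to serum-free induction medium, were exposed for 48 h to test chemicals (8-point half-log series, top 100 uM, 0.5% DMSO). EGF mRNA was quantified by qRT-PCR, normalized to ACTB, GAPDH, POLR2A.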

Read-out in experiment [19]: Cytochrome P450 3A4 (Homo sapiens) (UniProt P08684)
Description: LTEA_HepaRG_CYP3A4: Life Technologies and Expression Analysis (LTEA) Assay for CYP3A4 using HepaRG (AID 2283487). The procedure, abridged: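 CYP3A4 transcript measured by TaqMan qRT-PCR and normalized to three housekeeping genes after 48 h chemical exposure of human HepaRG cells. Top concentration 100 uM, half-log steps, 0.5% DMSO vehicle; gain or loss fitted against DMSO baseline.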

Active and inactive are the calls of the source. The calls were made as follows: active = hit-call score of the fitted dose curve at least 0.9, where 1 is the maximum; inactive = score below 0.9.

The AC50 is the midpoint of the concentration-response curve, whichever way the signal moves.

Apoptosis regulator Bcl-2 (Homo sapiens), sequence (P10415 whole entry, looked up): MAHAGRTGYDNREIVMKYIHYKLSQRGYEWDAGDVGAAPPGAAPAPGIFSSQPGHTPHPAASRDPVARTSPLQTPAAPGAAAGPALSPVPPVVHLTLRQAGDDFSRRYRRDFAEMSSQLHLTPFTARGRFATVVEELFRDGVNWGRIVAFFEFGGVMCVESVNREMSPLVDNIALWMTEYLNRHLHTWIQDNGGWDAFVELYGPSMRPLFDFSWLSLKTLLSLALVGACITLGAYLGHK
Cytochrome P450 2C19 (Homo sapiens), sequence (P33261 whole entry, looked up): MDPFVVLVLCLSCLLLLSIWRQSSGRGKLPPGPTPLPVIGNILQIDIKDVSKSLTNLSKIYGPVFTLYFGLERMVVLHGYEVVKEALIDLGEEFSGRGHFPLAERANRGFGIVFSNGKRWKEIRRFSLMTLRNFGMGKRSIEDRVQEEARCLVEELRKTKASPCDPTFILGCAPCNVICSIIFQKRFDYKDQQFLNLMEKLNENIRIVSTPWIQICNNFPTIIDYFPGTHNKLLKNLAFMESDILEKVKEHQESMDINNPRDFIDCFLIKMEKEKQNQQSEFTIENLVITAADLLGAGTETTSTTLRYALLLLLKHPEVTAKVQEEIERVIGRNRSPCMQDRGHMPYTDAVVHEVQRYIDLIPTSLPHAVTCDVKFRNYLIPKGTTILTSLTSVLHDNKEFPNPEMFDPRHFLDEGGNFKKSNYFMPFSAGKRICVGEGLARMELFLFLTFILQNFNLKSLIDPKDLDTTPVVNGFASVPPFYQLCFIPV
Caspase-3 (Homo sapiens), sequence (P42574 whole entry, looked up): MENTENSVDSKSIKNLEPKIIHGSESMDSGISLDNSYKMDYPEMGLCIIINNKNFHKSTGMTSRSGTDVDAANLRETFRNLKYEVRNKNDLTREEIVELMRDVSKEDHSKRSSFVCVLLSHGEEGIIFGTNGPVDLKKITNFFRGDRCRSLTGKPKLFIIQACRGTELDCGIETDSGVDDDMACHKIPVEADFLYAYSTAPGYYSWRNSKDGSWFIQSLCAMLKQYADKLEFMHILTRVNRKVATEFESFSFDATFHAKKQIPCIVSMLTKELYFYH
Cytochrome P450 3A4 (Homo sapiens), sequence (P08684 whole entry, looked up): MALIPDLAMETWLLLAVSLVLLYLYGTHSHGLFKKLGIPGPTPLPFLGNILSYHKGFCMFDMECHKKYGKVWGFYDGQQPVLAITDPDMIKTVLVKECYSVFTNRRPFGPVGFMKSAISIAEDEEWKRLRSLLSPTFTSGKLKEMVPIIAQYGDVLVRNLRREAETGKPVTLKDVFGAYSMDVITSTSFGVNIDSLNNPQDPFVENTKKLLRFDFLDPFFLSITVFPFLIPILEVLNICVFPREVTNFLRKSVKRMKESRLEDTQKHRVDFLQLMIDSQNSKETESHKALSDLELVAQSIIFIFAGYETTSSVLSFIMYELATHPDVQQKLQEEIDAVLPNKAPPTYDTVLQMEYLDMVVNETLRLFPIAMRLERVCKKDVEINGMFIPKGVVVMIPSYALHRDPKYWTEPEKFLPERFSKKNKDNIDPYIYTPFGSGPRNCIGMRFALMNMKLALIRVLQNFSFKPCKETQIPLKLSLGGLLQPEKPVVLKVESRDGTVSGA

`CC(=O)OCC(COC(C)=O)OC(C)=O`: the call in [1], in experiment [2], in experiment [3], in experiment [4], in experiment [5] and in [6] was inactive. Further, the call in experiment [7], in experiment [8], in [9], in experiment [10], in experiment [11] and in [12] was inactive. For the same compound, the result in experiment [13], in [14], in experiment [15], in [16], in [17] and in experiment [18] was inactive.

Take `COC(=O)CCCC(=O)OC`: the compound was called inactive in experiment [1], in experiment [2], in experiment [3], in experiment [4], in experiment [5] and in experiment [6]. Further, the compound was classed as inactive in experiment [7], in experiment [8], in [9], in experiment [10], in experiment [11] and in experiment [12]. In addition, the compound was called inactive in [13], in experiment [14], in experiment [15] and in experiment [18].

With `O=C(O)c1[nH]n(-c2ccc(S(=O)(=O)O)cc2)c(=O)c1N=Nc1ccc(S(=O)(=O)O)cc1`, the call in experiment [1], in [2], in experiment [3], in experiment [4], in [5] and in experiment [6] was inactive. The outcome in [7], in experiment [8], in experiment [10], in [11], in [12] and in [13] was inactive. Moreover, the compound was called inactive in experiment [14], in experiment [15], in experiment [16] and in [18]. In addition, in experiment [9], the AC50 was 14.8 µM (active).

Regarding `O=C(Oc1ccccc1)c1cccc(C(=O)Oc2ccccc2)c1`, the result in experiment [1], in experiment [2], in experiment [3], in [4], in [5] and in experiment [6] was inactive. Besides, the compound was called inactive in experiment [7], in [8], in experiment [10], in [12], in [13] and in experiment [14]. Moreover, the compound was classed as inactive in [15], in experiment [19], in experiment [17] and in [18]. The AC50 in [9] was 52.2 µM (active); in [11] it was 15.9 µM (active).

`CSc1ccc(Oc2ccc(S(N)(=O)=O)cc2CN(C)C)cc1C`: the compound was classed as inactive in experiment [1], in [2], in [4], in [5], in [6] and in experiment [7]. Besides, the compound was classed as inactive in [8], in [10], in experiment [12], in experiment [13], in experiment [14] and in [18]. In addition, the AC50 in experiment [3] was 75 µM (active); in experiment [9] it was 50 µM (active); in experiment [11], 12.1 µM (active); in experiment [15], 47.6 µM (active); in experiment [16] it was 77.5 µM (active).
